According to PubChem BioAssay (Tox21):
The source made the active and inactive calls. Entries that show only a call come without a potency. Calls come from the whole dose curve.

target: Gonadotropin-releasing hormone receptor (Homo sapiens) (UniProt P30968); assay: Human gonadotropin-releasing hormone receptor (GnRHR) small molecule agonists, calcium flux assay in GnRHR-HEK293 cells (AID 1920063); conditions: calcium flux fluorescence, agonist mode; series mostly up to 57.6 µM; note: nearly all actives have a fitted effect of over 35% in size
Text: National Center for Advancing Translational Sciences [NCATS]
Division of Preclinical Innovation [DPI]
U.S. Environmental Protection Agency [EPA]
National Institutes of Environmental Health Sciences [NIEHS]
National Toxicology Program [NTP]
U.S. Food and Drug Administration [FDA]
Gonadotropin-releasing hormone receptor (GnRHR) is a G-protein-coupled receptor (GPCR) and acts (through phospholipase C) to increase intracellular inositol trisphosphate and then release intracellular calcium stores. Cell-based GnRHR-Hek293 calcium influx assay is using HEK293 cells that have been genetically engineered to express the human GnRHR, which activity can be measured by calcium signaling. A compound/drug can activate (agonist) GnRHR that can be monitored by levels of intracellular calcium.
GnRHR-HEK293 cells developed by Codex Corp contain human GnRHR reporter gene, which was stably integrated into HEK 293 cells. The compound activation can be detected by fluorescence intensity via calcium flux assay. This cell line has been used to screen the Tox21 10K compound library to identify GnRHR agonists.
GnRHR-Hek293 cells were dispensed at 1500cells/4uL/well in 1536-well black wall/clear bottom plates using a multidrop dispenser. After the assay plates were incubated at a 37 C/5% CO2 incubator for 18 hours, 4 uL of Calcium Dye Solution was added to each well. The plates were incubated at 37 C for 1 hour. For agonist mode, 23 nL of compounds dissolved in DMSO, positive controls or DMSO only was transferred to the assay plate by a pin tool station. The fluorescence intensity in the plates was measured using FDSS 7000EX kinetic plate reader with a filter set of Ex/Em=480/540 for 3 min at 1 sec intervals. Each test compound was measured at 15 concentrations and in triplicates.

Gonadotropin-releasing hormone receptor (Homo sapiens), sequence (P30968 whole entry, looked up): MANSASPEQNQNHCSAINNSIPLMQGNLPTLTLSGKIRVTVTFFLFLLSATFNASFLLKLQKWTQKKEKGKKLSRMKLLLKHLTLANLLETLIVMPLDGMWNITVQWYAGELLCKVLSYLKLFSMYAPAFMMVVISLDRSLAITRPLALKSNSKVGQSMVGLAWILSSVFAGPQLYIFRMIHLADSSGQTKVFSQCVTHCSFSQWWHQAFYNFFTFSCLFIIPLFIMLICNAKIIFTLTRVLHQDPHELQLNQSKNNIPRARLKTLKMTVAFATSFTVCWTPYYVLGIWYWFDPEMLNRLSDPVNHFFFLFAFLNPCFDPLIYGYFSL

SMILES | Potency
CN(C)C/C=C(/c1ccc(Br)cc1)c1cccnc1 | inactive
CN(C)CCc1c[nH]c2ccc(C[C@H]3COC(=O)N3)cc12 | inactive
CCN(CC)CCOC(=O)C1(c2ccccc2)CCCC1 | inactive
CS(=O)(=O)c1ccc(-c2cn3ccccc3n2)cc1 | inactive
O=S(=O)(Cl)c1c(Cl)cccc1Cl | inactive
CCOC(=O)CC | inactive
OCCCCCCO | inactive
COC[C@H](c1ccc(C(F)(F)F)cc1)N1CCN(C2(C)CCN(C(=O)c3c(C)ncnc3C)CC2)C[C@H]1C | inactive
C=CCON/C(CCC)=C1\C(=O)CC(C)(C)C(C(=O)OC)=C1O | inactive
O=[N+]([O-])c1c(Cl)cc(Cl)cc1Cl | inactive
CCCCCCCCCCCBr | inactive
Cc1ccc(OC(=O)c2ccccc2O)cc1 | inactive
COc1ccccc1OCC(O)COC(N)=O (stereo not given) | inactive
O=C(CCCCCCCCC#CI)Oc1ccccc1 | inactive
C=CC1CC2C=CC1C2 (stereo not given) | inactive
CNS(=O)(=O)Cc1ccc2[nH]cc(CCN(C)C)c2c1 | inactive
COC(=O)CS | inactive
Cl[Si](Cl)(c1ccccc1)c1ccccc1 | inactive
CCN(CC)c1ccc(C(=C2C=CC(=[N+](CC)CC)C=C2)c2ccc(S(=O)(=O)O)cc2S(=O)(=O)[O-])cc1 | inactive
Cc1cccc(Nc2ccncc2S(=O)(=O)NC(=O)NC(C)C)c1 | inactive

SMILES | Potency
CCCOc1ccccc1-c1nc2n[nH]nc2c(=O)[nH]1 | inactive
COc1c(N2CCNC(C)C2)c(F)cc2c(=O)c(C(=O)O)cn(C3CC3)c12 (stereo not given) | inactive
Oc1ccc(Oc2ccccc2)cc1 | inactive
N=C1N=C(N)c2ccccc21 | inactive
CCCCCCCCCC[N+](C)(C)[O-] | inactive
CCCCCCCCCCCCCCCCOS(=O)(=O)O | inactive
COC(=O)c1ccc(NC(C)=O)cc1OC | inactive
CC(=O)OC(C)(C)C | inactive
CNCCc1ccccn1 | inactive
O=C1CCCCCCCCCCC(=O)OCCO1 | inactive
CCOC(=O)NNc1ccc(N(CC)CC(C)O)nn1 (stereo not given) | inactive
O=C(O)C1CCC1 | inactive
CCCCCCCC/C=C\CCCCCCCCCCCC(=O)O | inactive
CC(=O)OC(C)=O | inactive
CC(C)c1ccc(C(=O)N=C(N)N)cc1S(C)(=O)=O | inactive
FC(F)(F)C(F)(F)C(F)(F)C(F)(F)CCI | inactive
O=C(CCC1CCN(Cc2ccccc2)CC1)c1ccc2c(c1)NCCCC2 | inactive
CCNC(=O)C(C)OC(=O)Nc1ccccc1 (stereo not given) | inactive
CC(=O)[C@H]1CC[C@H]2[C@@H]3C=CC4=CC(=O)CC[C@@]4(C)[C@@H]3CC[C@]12C | inactive
CC(=O)OCC(=O)[C@@]1(O)CCC2C3CCC4=CC(=O)CC[C@]4(C)C3[C@@H](O)C[C@@]21C (stereo not given in full) | inactive
